# The list is not random: actives were taken first. Their share in the collection is about 2.7%.
# GLP1R cytotox = qHTS of GLP-1 Receptor Inverse Agonists: Cytotox Screen; HEK293 cAMP-luciferase reporter cells, luminescence, 24 h; Potency, µM (series often up to 38.3 µM), inactives show at the highest dose activity change, negative = inhibition, most hits filed as inhibitors; 410,000 compounds, 0.13% hits; AID 624418, 2012;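 also: loss of luciferase light is scored as toxicity; % is scaled to controls: 0 for no effect and ±100 for the full control effect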
#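 MLSMR compounds, 24 hr on cells at 37 deg C/5% CO2; luminescence after luciferase reagent (12 min RT). Inhibition counted as the undesired cytotoxic outcome.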
# mIDH1 inhibitor = qHTS for Inhibitors of mutant isocitrate dehydrogenase 1 (IDH1): qHTS; Isocitrate dehydrogenase [NADP] cytoplasmic (Homo sapiens), O75874; IDH1-R132H enzyme, NADPH consumption, diaphorase/resazurin fluorescence; Potency, µM (top dose mostly 76.6 µM), without a hit: top-dose activity change, negative = inhibition, actives largely listed as inhibitors; 390,000 compounds, 0.093% hits; AID 602179, 2012; also: % is scaled to controls: 0 for no effect and ±100 for the full control effect; nearly all actives have a fitted effect of over 65% in size
#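 IDH1-R132H (0.5 ug/mL) preincubated 30 min with compound, then NADPH (0.016 mM) and alpha-KG (2 mM) added; 80 min at RT, pH 7.5. Remaining NADPH coupled via diaphorase/resazurin to fluorescence (540/590 nm); concentration-response curves normalized to no-enzyme control.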
# TrxR1 substrate = qHTS Assay for Substrates of Mammalian Selenoprotein Thioredoxin Reductase 1 (TrxR1): qHTS; purified TrxR1 substrate turnover, NADPH consumption readout; 390,000 compounds, 0.01% hits; Thioredoxin reductase 1, cytoplasmic (Rattus norvegicus), O89049; Potency, µM (titrated, usually from 114 µM), inactives show at the highest dose activity change, negative = substrate turnover; AID 588456, 2011; also: % is scaled to controls: 0 for no effect and ±100 for the full control effect; nearly all actives have a fitted effect of over 50% in size
# Target sequence (O89049 whole entry, looked up): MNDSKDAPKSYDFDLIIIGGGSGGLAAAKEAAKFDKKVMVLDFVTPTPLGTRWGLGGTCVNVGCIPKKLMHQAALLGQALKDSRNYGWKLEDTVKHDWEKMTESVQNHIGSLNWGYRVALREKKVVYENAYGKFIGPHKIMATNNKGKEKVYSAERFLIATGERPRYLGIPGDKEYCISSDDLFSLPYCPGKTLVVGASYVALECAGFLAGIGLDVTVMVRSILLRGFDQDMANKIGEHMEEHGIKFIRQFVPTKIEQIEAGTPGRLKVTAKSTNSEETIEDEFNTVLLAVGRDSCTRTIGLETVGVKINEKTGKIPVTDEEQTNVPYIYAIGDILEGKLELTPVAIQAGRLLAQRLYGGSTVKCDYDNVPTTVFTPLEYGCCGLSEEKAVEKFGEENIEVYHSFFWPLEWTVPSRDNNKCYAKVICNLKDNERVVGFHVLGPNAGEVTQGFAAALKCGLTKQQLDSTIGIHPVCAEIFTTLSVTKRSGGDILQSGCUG
#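 Rat TrxR1, dispensed at 90 nM, was prereduced with 400 uM NADPH (final) for 5 min at ~22 deg C, then incubated with compound 15 min before 400 uM selenite. A first-read NADPH fluorescence drop versus no-compound background flagged substrates.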
# GLP1R inv ag = qHTS of GLP-1 Receptor Inverse Agonists (Inhibition Mode). HEK293 GLP-1R CRE-luciferase, luminescence, 24 h; GLP-1R form is constitutively active. Potency, µM (titrated, usually from 38.3 µM), inactives show at the top dose activity change, negative = inhibition, usual class: inhibitors. 410,000 compounds, 1.6% hits. AID 624417, 2012; also: % is scaled to controls: 0 for no effect and ±100 for the full control effect; nearly all actives have a fitted effect of over 55% in size
#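 Luminescence readout: a drop in cAMP-driven luciferase signal flags inverse agonism at a constitutively active GLP-1R stably expressed in HEK293. Compound exposure lasted 24 hr at 37 deg C, 5% CO2.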
# rTrxR1 inhibitor = qHTS Assay for Inhibitors of Mammalian Selenoprotein Thioredoxin Reductase 1 (TrxR1): qHTS; recombinant rTrxR1, NADPH fluorescence consumption, selenite substrate; Potency, µM (highest dose often 114 µM), inactives show top-dose activity change, negative = inhibition, hits mostly inhibitors; 390,000 compounds, 1% hits; AID 588453, 2011; also: % is scaled to controls: 0 for no effect and ±100 for the full control effect; nearly all actives have a fitted effect of over 65% in size
#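 Rat TrxR1 (90 nM in the dispensed reagent) was pre-reduced with 400 uM NADPH for 5 min at room temperature, then incubated with compound for 15 min. After 400 uM selenite was added, NADPH fluorescence (Ex 340/Em 450 nm) was followed for 8 min.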
# GLP1R ag = qHTS of GLP-1 Receptor Agonists. Potency, µM (series often up to 45.6 µM), without a hit: top-dose activation, actives largely listed as activators. HEK293 GLP-1R CRE-luciferase, luminescence, 4-6 h; cells express a hypersensitive GLP-1R form. Glucagon-like peptide 1 receptor (Homo sapiens), P43220. 380,000 compounds, 0.007% hits; also: % of control where 0% means no effect
# Starred values were filed as active, the others as inactive; ? = inconclusive; · = no result given; [ ] = another dose, or the depositor's remark. Calls follow the shape of the dose curve; as a rule, active = well fitted curve in the direction sought with a large enough effect; inconclusive = small, poorly fitted or top-dose-only effect, or another doubt; inactive = no such curve, though single readings can be large; an effect the other way counts as inactive or inconclusive. Potency is read from the fitted curve at half-maximal effect.
SMILES,GLP1R cytotox,mIDH1 inhibitor,TrxR1 substrate,GLP1R inv ag,rTrxR1 inhibitor,GLP1R ag
Cc1ccc(C2N=C(Nc3nc4ccccc4o3)NC3=C2C(=O)CC(C)(C)C3)cc1 (configuration not stated),·,·,5.1%,·,10.3%,·
CCC(C)Sc1cc(-c2nc3ccccn3c2NC2CCCCC2)ccc1OC (configuration not stated),-22.1%,7.1%,85.1%,5.62µM*,68.4%,-1.0%
CC1(C(=O)NCc2cccc3ccccc23)CCN1Cc1ccc2ccccc2c1 (configuration not stated),-17.9%,·,·,?,·,-5.7%
NS(=O)(=O)c1ccc(NC(=O)c2cnn3c2NC(=C2CC2)C=C3C(F)F)cc1,·,·,5.5%,·,-5.9%,·
OC(COCC(F)(F)C(F)(F)C(F)(F)C(F)F)Cn1c2ccc(Cl)cc2c2cc(Cl)ccc21 (configuration not stated),?,9.6%,-7.7%[11.4 µM],1.78µM*,13.9%,-5.1%
S=C(NCC1CCCO1)NC1CCCCC1 (configuration not stated),-9.5%,9.9%,7.6%,-0.9%,15.3%,2.9%
O=C1[C@H]2[C@@H](c3ccc(F)cc3)N3C(=O)N(c4cccc(Cl)c4)C(=O)[C@@]3(Cc3ccccc3)[C@H]2C(=O)N1C1CCCCC1,2.5%,2.9%,2.9%[57.1 µM],5.62µM*,39.9%,-1.0%
O=C(CN1CCN(C(=O)c2ccco2)CC1)NCc1ccc(Cl)cc1,-12.8%,1.4%,10.0%,-17.4%,14.1µM*,-7.4%
CNc1ccccc1C(C)(C)c1cc(-c2cccc([N+](=O)[O-])c2)no1,-5.6%,-2.0%,-6.7%[57.1 µM],?,-3.9%[57.1 µM],12.6%
O=C(Cn1c(=O)oc2cc(S(=O)(=O)N3CCCCC3)ccc21)NCc1ccc(Cl)cc1,-19.3%,-2.9%,1.6%,12.6µM*,22.8%,·
C[n+]1ccnc2cc(Cl)ccc21,·,·,-14.7%,·,?,·
CCC1CCCCN1S(=O)(=O)c1ccc(NC(=O)c2nc(SC)ncc2Cl)cc1 (configuration not stated),-5.0%,-21.8%,-0.7%,?,23.5%,·
CC(C)(C)C(c1nc2ccccc2[nH]1)n1c(-c2ccsc2)nc2ccccc21 (configuration not stated),?,·,·,10µM*,·,·
O=C1Nc2ccc(S(=O)(=O)NCc3ccco3)c3cccc1c23,-2.3%,18.1%,9.1%,3.0%,44.7µM*,15.4%
O=C(O)c1cccc(Cn2c(Cl)c(/C=N/NC(=O)c3ccccc3Cl)sc2=O)c1,5.3%,0.9%,-8.0%,0.5%,-17.7%,-4.8%
COc1ccc(/C=C/C(=O)c2c(O)c(OC)c3occc3c2OC)cc1OC,·,·,-2.0%,·,-34.1%,·
COC(=O)C(CC(=O)c1ccc(Br)cc1)n1nc(C)cc1C (configuration not stated),-10.4%,-2.2%,8.8%,?,8.91µM*,10.2%
O=C1N[C@@H](Cc2ccccc2)C(=O)N2[C@H]1C[C@]1([C@]34C[C@H]5C(=O)N[C@@H](Cc6ccccc6)C(=O)N5[C@H]3N(S(=O)(=O)c3ccccc3)c3ccccc34)c3ccccc3N(S(=O)(=O)c3ccccc3)[C@H]21,-23.5%,-7.3%,7.7%[57.1 µM],8.0%,5.9%[57.1 µM],-4.9%
O=C(NCc1ccccc1)c1ccc2nc(-c3ccco3)c(-c3ccco3)nc2c1,-23.4%,-0.9%,-5.4%,0.2%,?,-2.9%
CCC(C)Sc1cccc(-c2nc3ccc(C)cn3c2NC2CCCCC2)c1 (configuration not stated),-21.7%,10.4%,52.4%,11.2µM*,12.5%,15.1%
O=C(NNC(=O)c1cc(-c2ccccc2)nc2ccccc12)Nc1cccc(Cl)c1,2.0%,-7.2%,5.4%[57.1 µM],12.6µM*,19.0%[57.1 µM],-32.4%
O=C(CCl)Nc1nc(-c2ccco2)c(-c2ccco2)s1,-1.3%,?,-2.3%,68.0%,12.6µM*,?
CCCOC(=O)/C(=C\C=C\c1ccccc1)NC(=O)c1ccccc1,9.7%,-13.3%,-15.6%,2.51µM*,-14.2%,21.6%
Cc1ccc(NC(=O)C2CCN(S(=O)(=O)c3ccc4c(c3)CCCN4C(=O)C3CCC3)CC2)cc1,16.5%,15.9%,-1.2%[57.1 µM],21.4%,9.1%[57.1 µM],·
Cc1ccc2oc(-c3ccc(C)c(NC(=O)c4ccc(N5CCC(C)CC5)c([N+](=O)[O-])c4)c3)nc2c1,-2.9%,-8.7%,-4.7%,18.6%,-4.1%,·
SMILES,GLP1R cytotox,mIDH1 inhibitor,TrxR1 substrate,GLP1R inv ag,rTrxR1 inhibitor,GLP1R ag
Clc1ccc(-c2nnc(-c3ccco3)nc2N2CCCCC2)cc1,-6.9%,3.9%,-5.6%,-29.0%,6.31µM*,1.7%
CCc1ccc(C(C)NC(=S)NCc2ccc(F)cc2)cc1 (configuration not stated),?,-14.3%,-3.2%,?,7.6%,8.3%
CCOC(=O)Cn1c(=O)n(CC2CCCO2)c2nc(-c3cc(OC)ccc3OC)nc(C(N)=O)c21 (configuration not stated),0.7%,-5.4%,-6.4%[57.1 µM],12.7%,0.7%[57.1 µM],4.6%
CCCOCc1ccc(O)c2ncccc12,-21.4%,-3.4%,3.5%,?,16.1%,4.7%
CCN(CC)/[N+]([O-])=N/Oc1cc(O/N=[N+](\[O-])N(C)C)c([N+](=O)[O-])cc1[N+](=O)[O-],·,·,-10.3%,·,11.2µM*,·
CN(CC(=O)Nc1ccc(Cl)cc1)CC(=O)Nc1ccc(C(N)=O)cc1,0.1%,-7.3%,-0.1%[11.4 µM],6.8%,3.3%[11.4 µM],2.4%
NC(=S)N=Nc1c(O)n(Cc2ccc(Br)cc2)c2ccccc12,2.51µM*,4.3%,-12.7%,2.51µM*,8.1%[57.1 µM],8.6%
COC(=O)c1ccc2nc(-c3cccc(N)c3)cn2c1,-4.0%,17.3%,-9.2%[57.1 µM],5.62µM*,20.5%[57.1 µM],-5.4%
Cc1ccc(C)c(C(=O)OCC(=O)Nc2cccc(S(=O)(=O)N3CCCCC3)c2)c1,-4.4%,8.2%,-4.3%,1.41µM*,10.8%,-1.4%
Cc1ccc(S(=O)(=O)Nc2ccc(NC(=O)Nc3cccc(C(F)(F)F)c3)cc2)cc1,?,-7.2%,-9.5%,?,-0.2%,-18.3%
CN(CC(=O)Nc1cccc(F)c1)CC(=O)Nc1cccc(S(=O)(=O)N2CCCCC2)c1,-24.0%,-1.2%,-13.4%,7.94µM*,4.0%,-1.4%
Fc1cccc(NC(=S)NCc2ccccn2)c1,10µM*,-9.7%,2.0%,?,-0.6%,2.6%
COc1ccc(Cn2nnnc2C(c2ccc(N(C)C)cc2)N2CCC(C(N)=O)CC2)cc1 (configuration not stated),0.4%,-4.8%,0.2%[57.1 µM],13.3%,7.08µM*,6.7%

# Screening data as filed in PubChem.
